Activity calls are given as the source filed them.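 How the source made its calls: active means compound that blocked FSH-driven cAMP in FSH receptor cells, giving a fitted IC50; inactive means the rest.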
These compounds were tested against Follicle-stimulating hormone receptor (Homo sapiens) (UniProt P23945) (assay: Counterscreen for antagonists of the thyroid stimulating hormone receptor: ELISA activity in a Follicle Stimulating Hormone receptor cell line). Settings: HEK293-FSHR, FSH-induced cAMP ELISA chemiluminescence.
From the text: TSH is an alpha/beta heterodimeric glycoprotein hormone secreted from the anterior pituitary gland which belongs to the glycoprotein hormone family. The actions of TSH are mediated by a seven-transmembrane receptor, which upon TSH binding couples preferentially to the G-alpha (s) protein (Gs), resulting in activation of adenylate cyclase and increase in cyclic adenosine 3', 5' monophosphate (cAMP). The TSH receptor (THSR) is mainly expressed in thyroid follicular cells and regulates their growth and function. This cell based assay was conducted on a TSHR transfected HEK 293 cell line, measuring cAMP stimulation using antibody-based Homogeneous Time Resolved Fluorescence (HTRF). Our goal is to identify small molecules that will inhibit (antagonize) the thyroid-stimulating hormone receptor (TSHR), a member of the 7 transmembrane-spanning receptor (7TMR) family of cell surface receptors. TSHR-mediated hyperthyroidism is important in thyroid pathology. The development of small molecule antagonists of TSHR may lead to therapeutic approaches for TSHR-mediated hyperthyroidism caused by constitutively activating mutations or stimulating auto-antibodies associated with Graves' disease. Graves' disease is the leading cause of hyperthyroidism and is caused by autoantibodies that stimulate TSHR (TsAbs) causing thyroid growth and unregulated overproduction of thyroid hormones and existing treatments have liabilities (agranulocytosis). In addition, TSHRs are known to be expressed in multiple extrathyroidal tissues including bone, brain, kidney, testis, fat and cells of the immune system but the role of the TSHR in these tissues is not clear. Therefore, TSHR antagonists/inverse agonists could be used as probes of extrathyroidal TSHR function. Finally, TSHR inverse agonists, which are a subclass of antagonists that inhibit agonist-independent (or basal or constitutive) TSHR signaling, could be used to inhibit TSH-independent signaling in patients with recurrent or metastatic thyroid cancer who are receiving thyroid hormone to suppress TSH. In order to confirm specificity of the compounds to the TSHR, a confirmatory assay was conducted on a similar family member, the Follicle Stimulating Hormone (FSH) receptor, transfected into a HEK 293 cell line, using an orthogonal detection technology to measure cAMP stimulation: an ELISA based cAMP competition assay using cAMP-Screen Direct System (Applied Biosystems, Foster City, CA).
Transiently transfected HEK-EM 293 cells or cells stably expressing FSHR were seeded into 96-well plates at a density of 7 x10^4 cells per well in DMEM containing 10% FBS. Cells were cultured for 24 h before incubation for 20 min in HBSS/10 mM HEPES (pH 7.4). To determine the effect of the compound on FSH induced FSHR activity, cells were incubated for 20 min with the compound in HBSS/HEPES without IBMX and subsequently for 40 min with bovine FSH (Sigma) and the compound in HBSS/HEPES supplemented with 1 mM IBMX at 37 C. The levels of cAMP in cells incubated in HBSS/HEPES without IBMX were subtracted in all experiments. After aspiration of the incubation medium, cells were lysed using lysis buffer of the cAMP-Screen Direct system (Applied Biosystems, Foster City, CA). The cAMP content of the cell lysate was determined using the method described in the manufacturer's protocol. The chemiluminescence signal was measured in a VICTOR3 V 1420 multilabel counter (PerkinElmer, Norwalk, CT). The potencies (EC50 and IC50) of the ligands were obtained from dose-response curves by data analysis with GraphPad Prism 4 for Windows.

Follicle-stimulating hormone receptor (Homo sapiens), sequence (P23945 whole entry, looked up): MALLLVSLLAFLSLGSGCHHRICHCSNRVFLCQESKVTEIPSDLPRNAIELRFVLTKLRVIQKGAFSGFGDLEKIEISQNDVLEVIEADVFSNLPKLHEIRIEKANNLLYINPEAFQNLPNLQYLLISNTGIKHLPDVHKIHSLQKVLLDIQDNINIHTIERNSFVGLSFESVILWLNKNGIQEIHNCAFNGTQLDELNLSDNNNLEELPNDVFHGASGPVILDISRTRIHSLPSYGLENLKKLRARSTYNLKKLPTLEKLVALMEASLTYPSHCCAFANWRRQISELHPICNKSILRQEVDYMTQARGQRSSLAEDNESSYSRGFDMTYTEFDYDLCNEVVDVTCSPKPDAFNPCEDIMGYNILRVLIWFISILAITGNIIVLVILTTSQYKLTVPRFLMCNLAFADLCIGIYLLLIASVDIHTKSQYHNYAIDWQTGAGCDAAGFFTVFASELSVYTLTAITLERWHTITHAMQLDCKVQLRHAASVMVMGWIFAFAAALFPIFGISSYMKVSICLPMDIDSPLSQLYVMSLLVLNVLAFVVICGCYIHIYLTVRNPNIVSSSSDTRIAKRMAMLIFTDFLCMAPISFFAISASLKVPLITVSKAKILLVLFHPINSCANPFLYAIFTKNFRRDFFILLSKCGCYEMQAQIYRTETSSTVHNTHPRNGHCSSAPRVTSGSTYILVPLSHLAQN

Q: For COc1ccc(C2Nc3ccccc3C(=O)N2Cc2ccco2)cc1COc1c(C)cc(NC(C)=O)cc1C (stereo unspecified), which outcome is on record?
A: inactive

Q: How did the IC50 turn out when Cc1cccc(C)c1OCc1cccc(C2Nc3ccccc3C(=O)N2Cc2ccco2)c1 (stereo unspecified) was run?
A: 8.2 µM (active)

Q: For COc1ccc(C2Nc3ccccc3C(=O)N2Cc2ccco2)cc1CSc1c(C)cccc1C (stereo unspecified), which IC50 is on record?
A: 14.6 µM (active)

Q: With COc1ccc(C2Nc3ccccc3C(=O)N2Cc2cccnc2)cc1COc1c(C)cccc1C (stereo unspecified) as the compound, how does the IC50 read?
A: 32.7 µM (active)

Q: How did the IC50 turn out when COc1ccc(C2Nc3ccccc3C(=O)N2Cc2ccco2)cc1COc1c(C)cccc1C (stereo unspecified) was run?
A: 4.55 µM (active)

Q: With CCc1cccc(CC)c1OCc1cc(C2Nc3ccccc3C(=O)N2Cc2ccco2)ccc1OC (stereo unspecified) as the compound, how does the outcome read?
A: inactive

Source: PubChem BioAssay AID504384 (National Center for Advancing Translational Sciences (NCATS), 2011)
